A short description of experiment [1]: qHTS assay to identify small molecule antagonists of the vitamin D receptor (VDR) signaling pathway - cell viability counter screen (AID 743225). Also: nearly all actives have a fitted effect of over 50% in size. The procedure, abridged: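 Read-out: CellTiter-Glo luminescence measured 30 min after reagent addition at room temperature. Cells were VDR-bla HEK 293T exposed 16 h at 37C, 5% CO2, to compound with 3 nM final calcitriol agonist.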
On the technique in general: In qHTS, concentration-response curves come from the screen itself.

Experiment [2] in a line: qHTS assay to identify small molecule agonists of the endoplasmic reticulum stress response signaling pathway (AID 1159516; active = well fitted activation curve with a large enough effect in the signal ratio in the repeat runs, not every such curve was filed as active; the % refers to the signal ratio). The method in brief: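 CellSensor ESRE-bla HeLa cells, carrying a beta-lactamase reporter driven by the ER stress response element, were plated overnight and exposed to compounds for 5 hr at 37 C. Reporter activity was read as FRET substrate fluorescence after 2 hr at room temperature.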

The nature of experiment [3]: qHTS assay to identify small molecule agonists of the endoplasmic reticulum stress response signaling pathway - cell viability counter screen (AID 1159517; calls by dose curve; also: series mostly up to about 61 µM; nearly all actives have a fitted effect of over 50% in size). The procedure, abridged:
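HeLa cells carrying an ESRE-driven beta-lactamase reporter receive compound for 5 hr at 37 C. Cell viability is then gauged with CellTiter-Glo by luminescence, 30 min at room temperature.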

Experiment [4] can be described thus: qHTS assay to identify small molecule antagonists of the retinoid-related orphan receptor gamma (ROR-gamma) signaling pathway - cell viability counter screen (AID 1159520). Also: nearly all actives have a fitted effect of over 50% in size. The method in brief:
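Cytotoxicity was read from cellular ATP (CellTiter-Glo luminescence) after 16 hr at 37 C with 1 uM doxycycline induction. The inducer was added 2 hr after compound transfer to Tet-on ROR gamma CHO cells.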

The target in experiment [5] is Nuclear receptor ROR-gamma (Homo sapiens) (UniProt P51449). In words: qHTS assay to identify small molecule antagonists of the retinoid-related orphan receptor gamma (ROR-gamma) signaling pathway (AID 1159521;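 also: CHO cells with doxycycline inducible ROR-gamma driving an RORE luciferase reporter; top concentration of the series differs between compounds; nearly all actives have a fitted effect of over 50% in size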). The method in brief:
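CHO Tet-on RORγ, RORE-luc reporter. Cpd 2 h pre-incubation, then dox hyclate 1 uM final, 16 h, 37 C/5% CO2. ONE-Glo luminescence; decrease = antagonist.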

Experiment [6] can be described thus: qHTS assay to identify small molecule agonists of the AP-1 signaling pathway - cell viability counter screen (AID 1159525; calls by dose curve; also: nearly all actives have a fitted effect of over 55% in size). The method in brief:
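Luminescent ATP readout (Cell Titer Glo, 30 min RT), normalised to DMSO and tetra n-octyl ammonium bromide controls. Cells were ME-180 AP-1-bla in 0.5% dialyzed FBS Opti-MEM, with a 5 h, 37 °C compound exposure.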

A short description of experiment [7]: qHTS assay to identify small molecule agonists of the AP-1 signaling pathway (AID 1159526; calls by dose curve).
Experiment [8] deals with Retinoic acid receptor RXR-alpha (Homo sapiens) (UniProt P19793). In words: qHTS assay to identify small molecule agonists of the RXR signaling pathway (AID 1159527; calls by dose curve; also: nearly all actives have a fitted effect of over 35% in size). The method in brief: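 Read-out: beta-lactamase FRET ratio (405 nm excitation, 460 and 530 nm emission) after 2 hr substrate loading at room temperature. Cells were RXR-alpha-UAS-bla HEK 293T treated with compounds for 16 hr in 2% charcoal-stripped FBS medium.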

A short description of experiment [9]: qHTS assay to identify small molecule agonists of the RXR signaling pathway - cell viability counter screen (AID 1159529). The procedure, abridged:
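HEK 293T RXRa-bla cells, 2% CS-FBS; 5 h settle; cpd 16 h 37 C, 5% CO2; CellTiter-Glo 30 min RT, luminescence. Tetraoctyl ammonium bromide as positive control.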

Experiment [10] is described as follows: qHTS assay to identify small molecule antagonists of the retinoid acid receptor (RAR) signaling pathway - cell viability counter screen (AID 1159551). Also: nearly all actives have a fitted effect of over 35% in size. The procedure, abridged:
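C3RL4 cells were seeded overnight at 37 C, then treated with compounds plus 1 uM (final) retinol for 6 h at 37 C. Viability was read as ATP by CellTiter-Glo luminescence after 30 min at room temperature.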

A short description of experiment [11]: qHTS assay to identify small molecule antagonists of the retinoic acid receptor (RAR) signaling pathway (AID 1159552; also: nearly all actives have a fitted effect of over 50% in size). The method in brief:
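Cells of the C3RL4 line were seeded, incubated overnight, then dosed with compounds in DMSO followed immediately by retinol (1 uM final). Six hours later luciferase detection reagent went in; signal was measured after 30 min at RT.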

Experiment [12] in a line: qHTS assay to identify small molecule agonists of the retinoic acid receptor (RAR) signaling pathway (AID 1159553). Also: potency is read from the fitted curve at half-maximal effect. The method in brief: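 C3RL4 cells carrying a RARE luciferase reporter were plated overnight at 37 C, then exposed to compounds in DMSO for 6 hr at 37 C and 5% CO2. Luminescence was read 30 min after luciferase reagent addition at room temperature.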
Experiment [13] in a line: qHTS assay to identify small molecule antagonists of the estrogen related receptor (ERR) signaling pathway from Tox21 library - cell viability counter screen (AID 1224834). Also: nearly all actives have a fitted effect of over 30% in size. The procedure, abridged:
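ERR reporter cells were plated 6 h before compound addition, then exposed to test compounds in DMSO for 17.5 h at 37 C. Viability was read as CellTiter-Fluor fluorescence after a 30-minute incubation at 37 C.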

Experiment [14] deals with Luciferin 4-monooxygenase (Photinus pyralis) (UniProt P08659). In words: qHTS assay to identify small molecule inhibitors of firefly luciferase (AID 1224835). Also: nearly all actives have a fitted effect of over 25% in size. Also: potency is read from the fitted curve at half-maximal effect. The procedure, abridged:
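Inhibition of purified Photinus luciferase is measured by luminescence. Substrate levels (D-luciferin, ATP) sit at their KM values. Each compound is tested in a concentration series.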

The nature of experiment [15]: qHTS assay to identify small molecule agonists of the constitutive androstane receptor (CAR) signaling pathway - cell viability counter screen (AID 1224836). Also: series mostly up to about 92 µM; nearly all actives have a fitted effect of over 45% in size. The procedure, abridged: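 HepG2-CYP2B6-hCAR, 2500 cells/well, 4 h pre-incubation; cpd 15 conc + PK11195 0.75 uM final; 23 h, 37 C/5% CO2; CellTiter-Fluor, fluorescence.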
Experiment [16] in a line: qHTS assay to identify small molecule antagonists of the constitutive androstane receptor (CAR) signaling pathway - cell viability counter screen (AID 1224837). Also: series mostly up to about 92 µM; nearly all actives have a fitted effect of over 45% in size. The procedure, abridged: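 HepG2 cells stably expressing hCAR and a CYP2B6-2.2kb reporter were plated and pre-incubated 4 hr at 37 C/5% CO2, then given compounds at 15 concentrations plus 50 nM CITCO (final). After 23 hr, viability was read by CellTiter-Fluor fluorescence.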

Experiment [17] can be described thus: qHTS assay to identify small molecule antagonists of the estrogen related receptor signaling pathway with the pleiotropic PPARgamma coactivator (PGC) from Tox21 10K library - cell viability counter screen (AID 1224840; active = well fitted cell-killing curve with a large enough effect in the repeat runs, not every such curve was filed as active; also: nearly all actives have a fitted effect of over 40% in size). The procedure, abridged:
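PGC/ERR cells were seeded at 2,000 cells/well and left 6 hours at 37 C/5% CO2 before pin-tool addition of compounds in DMSO. After 17.5 hours at 37 C, CellTiter-Fluor was added and fluorescence read 30 minutes later.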

Experiment [18] addresses Nuclear receptor subfamily 1 group I member 3 (Homo sapiens) (UniProt Q14994). In words: qHTS assay to identify small molecule antagonists of the constitutive androstane receptor (CAR) signaling pathway (AID 1224838). Also: nearly all actives have a fitted effect of over 40% in size. The procedure, abridged: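 HepG2 cells stably co-transfected with hCAR and a CYP2B6-2.2kb luciferase reporter were seeded 4 h before compound addition at 15 concentrations. Cells were stimulated with 50 nM CITCO (final) for 24 h at 37 C; luciferase luminescence was then read.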

The target is the same in experiment [19]. In words: qHTS assay to identify small molecule agonists of the constitutive androstane receptor (CAR) signaling pathway (AID 1224839). Also: series mostly up to about 92 µM; nearly all actives have a fitted effect of over 15% in size. The procedure, abridged:
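HepG2-CYP2B6-hCAR cells, 2500/well, 4 h pre-incubation; compounds 15 conc.; PK11195 0.75 uM final; 24 h, 37 C/5% CO2; ONE-Glo luciferase read.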

Results filed as inconclusive are left out. Values without a mark were called inactive. Calls of active or inactive are those of the source. Unless noted, calls follow the shape of the dose curve; as a rule, active = well fitted curve in the direction sought with a large enough effect in the repeat runs; inconclusive = weak or mixed curves; inactive = no such curve, though single readings can be large; an effect the other way counts as inactive or inconclusive.

Chain of Retinoic acid receptor RXR-alpha (Homo sapiens) (P19793 whole entry, looked up): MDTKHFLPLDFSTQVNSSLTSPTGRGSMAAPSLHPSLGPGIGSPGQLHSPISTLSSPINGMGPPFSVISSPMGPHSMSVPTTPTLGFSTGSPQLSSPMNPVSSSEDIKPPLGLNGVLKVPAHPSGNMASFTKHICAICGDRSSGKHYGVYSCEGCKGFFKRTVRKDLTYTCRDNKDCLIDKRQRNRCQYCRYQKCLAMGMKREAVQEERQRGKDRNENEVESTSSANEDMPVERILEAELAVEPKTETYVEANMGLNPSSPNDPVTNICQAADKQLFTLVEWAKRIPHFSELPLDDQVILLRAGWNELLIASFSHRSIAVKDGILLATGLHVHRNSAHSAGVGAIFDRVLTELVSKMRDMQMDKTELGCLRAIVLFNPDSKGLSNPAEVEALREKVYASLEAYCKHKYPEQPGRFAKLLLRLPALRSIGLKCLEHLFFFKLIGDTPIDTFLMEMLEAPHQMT
Chain of Luciferin 4-monooxygenase (Photinus pyralis) (P08659 whole entry, looked up): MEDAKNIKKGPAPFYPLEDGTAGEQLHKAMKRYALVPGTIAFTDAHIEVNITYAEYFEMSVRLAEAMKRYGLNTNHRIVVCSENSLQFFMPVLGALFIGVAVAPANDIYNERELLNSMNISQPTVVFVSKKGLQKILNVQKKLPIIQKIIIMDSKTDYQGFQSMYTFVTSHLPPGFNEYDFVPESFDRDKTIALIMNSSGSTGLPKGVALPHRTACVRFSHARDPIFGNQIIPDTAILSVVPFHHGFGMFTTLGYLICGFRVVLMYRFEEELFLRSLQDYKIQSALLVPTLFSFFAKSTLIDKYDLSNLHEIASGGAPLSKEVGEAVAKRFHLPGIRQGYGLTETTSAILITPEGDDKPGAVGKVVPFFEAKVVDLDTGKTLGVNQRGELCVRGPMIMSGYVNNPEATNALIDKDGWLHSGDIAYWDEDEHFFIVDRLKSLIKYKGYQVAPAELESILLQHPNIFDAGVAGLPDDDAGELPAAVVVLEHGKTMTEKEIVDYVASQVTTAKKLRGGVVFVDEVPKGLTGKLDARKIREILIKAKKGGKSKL
Chain of Nuclear receptor subfamily 1 group I member 3 (Homo sapiens) (Q14994 whole entry, looked up): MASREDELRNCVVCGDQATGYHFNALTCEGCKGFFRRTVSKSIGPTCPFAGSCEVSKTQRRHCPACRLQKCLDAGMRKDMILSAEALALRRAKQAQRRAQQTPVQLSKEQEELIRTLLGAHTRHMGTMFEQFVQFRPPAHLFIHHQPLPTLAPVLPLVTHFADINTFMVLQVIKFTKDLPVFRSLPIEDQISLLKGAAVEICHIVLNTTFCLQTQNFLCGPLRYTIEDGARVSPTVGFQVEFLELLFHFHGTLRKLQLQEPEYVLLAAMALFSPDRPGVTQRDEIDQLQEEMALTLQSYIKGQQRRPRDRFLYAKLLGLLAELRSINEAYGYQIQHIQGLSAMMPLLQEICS

For `C[C@]12C=CC(=O)C=C1[C@@H](F)C[C@@H]1[C@@H]2[C@@H](O)C[C@@]2(C)[C@H]1CC[C@]2(O)C(=O)CO`, the call in [1], in [3], in experiment [4], in experiment [5], in experiment [6] and in experiment [10] was inactive. In addition, the compound was classed as inactive in experiment [11], in experiment [13], in experiment [15], in experiment [16] and in experiment [17]. Moreover, the Potency entry in experiment [2], in [7], in [8], in experiment [9], in [12] and in experiment [14] was “inactive” throughout.

`COc1ccc2cc(CCC(C)=O)ccc2c1`: the call in experiment [1], in [3], in experiment [4], in experiment [5], in experiment [6] and in [10] was inactive. Further, the outcome in experiment [11], in experiment [13], in [15], in [16] and in experiment [17] was inactive. For the same compound, the Potency result in [2], in [7], in experiment [8] and in experiment [9] was “inactive” throughout. The values for the Potency in [12] and in [14] were 3.35 µM (active) and 13.8 µM (active), respectively.

Regarding `CC(=O)c1ccc(O)c(C(N)=O)c1`, the call in experiment [1], in experiment [3], in experiment [4], in experiment [5], in [6] and in [10] was inactive. Besides, the compound was classed as inactive in experiment [13], in [15] and in experiment [16]. For the same compound, the Potency result in [2], in [7], in experiment [8], in experiment [9], in [12] and in [14] was “inactive” in each case.

Regarding `CC(C)(C)C(=O)NCCCC(=O)O`, the compound was classed as inactive in [1], in experiment [3], in [4], in experiment [5], in experiment [6] and in [10]. Moreover, the result in experiment [13], in [15], in experiment [16], in [18] and in experiment [17] was inactive. The Potency result in experiment [2], in experiment [7], in experiment [8], in [9], in experiment [12] and in experiment [14] was “inactive” throughout. The Potency entry in [19] was “inactive”.

Regarding `CCN(CC)CC`, the compound was classed as inactive in [1], in [4], in [5], in [6], in experiment [10] and in experiment [13]. Further, the result in experiment [15], in experiment [16] and in experiment [17] was inactive. Further, the Potency result in experiment [2], in [7], in [8], in experiment [9], in experiment [12] and in [14] was “inactive” in each case. Moreover, in [19], the Potency entry was “inactive”.

`CCOC(=O)CN1CCCC1=O`: the call in experiment [1], in [3], in experiment [4], in [5], in [6] and in experiment [10] was inactive. The call in experiment [11], in experiment [13], in experiment [15], in experiment [16], in experiment [18] and in experiment [17] was inactive. In addition, the Potency entry in experiment [2], in experiment [7], in experiment [8], in experiment [9], in experiment [12] and in [14] was “inactive” in each case. Besides, the Potency entry in experiment [19] was “inactive”.
